Measurements as given in PubChem BioAssay (NCATS).
Inconclusive results are not listed. Activity calls are given as the source filed them. Calls come from the whole dose curve; as a rule, active = well fitted cell-killing curve with a large enough effect; inconclusive = small, poorly fitted or top-dose-only effect, or effect the other way; inactive = flat fitted curve, though single readings scatter.

How the values were obtained:
Assay in all cases: Primary qHTS to identify gynecologic anti-cancer compounds using libraries of approved drugs and bioactive compounds (AID 1345084); note: nearly all actives have a fitted effect of over 55% in size
C33A = conditions: Gynecologic cancer cell panel viability, ATPlite luminescence, 48 h; series mostly up to 57.5 µM
Summary of the method: (§1)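 ATP-based viability (ATPlite), 1,000 cells/well, 16 h pre-incubation, 48 h compound at 37 C, 5% CO2, 15 min RT before read.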

CAOV3 = conditions: Gynecologic cancer cell panel viability, ATPlite luminescence, 48 h; series mostly up to 57.5 µM
Summary of the method: as §1

CASKI = conditions: Gynecologic cancer cell panel viability, ATPlite luminescence, 48 h; series mostly up to 57.5 µM
Summary of the method: as §1

Es-2 = conditions: Gynecologic cancer cell panel viability, ATPlite luminescence, 48 h; series mostly up to 57.5 µM
Summary of the method: as §1

HeLa = conditions: Gynecologic cancer cell panel viability, ATPlite luminescence, 48 h; series mostly up to 57.5 µM
Summary of the method: as §1

Hek293T = conditions: Gynecologic cancer cell panel viability, ATPlite luminescence, 48 h, control line for the selectivity index; series mostly up to 57.5 µM
Summary of the method: as §1

JEG-3 = conditions: Gynecologic cancer cell panel viability, ATPlite luminescence, 48 h; series mostly up to 57.5 µM
Summary of the method: as §1

OV90 = conditions: Gynecologic cancer cell panel viability, ATPlite luminescence, 48 h; series mostly up to 57.5 µM
Summary of the method: as §1

PA-1 = conditions: Gynecologic cancer cell panel viability, ATPlite luminescence, 48 h; series mostly up to 57.5 µM
Summary of the method: as §1

SKOV3 = conditions: Gynecologic cancer cell panel viability, ATPlite luminescence, 48 h; series mostly up to 57.5 µM
Summary of the method: as §1

Tov-21-G = conditions: Gynecologic cancer cell panel viability, ATPlite luminescence, 48 h; series mostly up to 57.5 µM
Summary of the method: as §1

Tov112D = conditions: Gynecologic cancer cell panel viability, ATPlite luminescence, 48 h; series mostly up to 57.5 µM
Summary of the method: as §1
% is set by controls: 0 for no effect and ±100 for the full control effect.

C/C(=C\CC[C@@H](C)[C@H]1CC(O)[C@@]2(C)C3CC[C@H]4C(C)(C)[C@@H](OC5OCC(O)C(O)C5OC5OC(CO)C(O)C(O)C5O)CC[C@@]45C[C@@]35CC(O)[C@]12C)C(=O)O (stereo not given in full)
inactive: Potency (C33A) | Potency (CAOV3) | Potency (CASKI) | Potency (Es-2) | Potency (HeLa) | Potency (Hek293T) | Potency (JEG-3) | Potency (OV90) | Potency (PA-1) | Potency (SKOV3) | Potency (Tov-21-G) | Potency (Tov112D)

C[C@@H]1CC[C@]2(C(=O)O)CC[C@]3(C)C(=CCC4[C@@]5(C)C[C@@H](O)[C@H](O)[C@@](C)(CO)C5CC[C@]43C)C2[C@]1(C)O (stereo not given in full)
inactive: Potency (C33A) | Potency (CAOV3) | Potency (CASKI) | Potency (Es-2) | Potency (HeLa) | Potency (Hek293T) | Potency (JEG-3) | Potency (OV90) | Potency (PA-1) | Potency (Tov-21-G) | Potency (Tov112D)

COC1C(=O)CCC2(CO2)C1(O)C1(C)OC1CC=C(C)C (stereo not given)
inactive: Potency (C33A) | Potency (CAOV3) | Potency (CASKI) | Potency (Es-2) | Potency (HeLa) | Potency (Hek293T) | Potency (JEG-3) | Potency (OV90) | Potency (PA-1) | Potency (SKOV3) | Potency (Tov112D)

Cc1cc(C)nc(NS(=O)(=O)c2ccc(NC(=S)NC(=O)COc3ccc(Br)cc3Cl)cc2)n1
inactive: Potency (C33A) | Potency (CAOV3) | Potency (CASKI) | Potency (Es-2) | Potency (HeLa) | Potency (Hek293T) | Potency (JEG-3) | Potency (OV90) | Potency (PA-1) | Potency (SKOV3) | Potency (Tov-21-G) | Potency (Tov112D)

C/C=C(\C)C(=O)O[C@@H]1CC2[C@@H](CC=C3C[C@@H](O[C@H]4C[C@H](OC)[C@H](O[C@H]5C[C@H](OC)[C@H](O[C@@H]6O[C@H](C)[C@@H](O[C@H]7C[C@H](OC)[C@H](O[C@@H]8O[C@H](CO)[C@@H](O)[C@H](O)[C@H]8O)[C@@H](C)O7)[C@H](OC)[C@H]6O)[C@@H](C)O5)[C@@H](C)O4)CC[C@@]32C)[C@@]2(O)CC[C@H](C(C)=O)[C@@]12C (stereo not given in full)
inactive: activity change, negative = cytotoxicity (C33A) 1.36% [at 6.55 µM] | activity change, negative = cytotoxicity (CAOV3) 9.95% [at 6.55 µM] | activity change, negative = cytotoxicity (CASKI) 2.06% [at 6.55 µM] | activity change, negative = cytotoxicity (Es-2) -1.14% [at 6.55 µM] | activity change, negative = cytotoxicity (HeLa) -0.318% [at 6.55 µM] | activity change, negative = cytotoxicity (Hek293T) -2.04% [at 6.55 µM] | activity change, negative = cytotoxicity (JEG-3) -4.6% [at 6.55 µM] | activity change, negative = cytotoxicity (OV90) -1.27% [at 6.55 µM] | activity change, negative = cytotoxicity (PA-1) -4.92% [at 6.55 µM] | activity change, negative = cytotoxicity (SKOV3) -3.56% [at 6.55 µM] | activity change, negative = cytotoxicity (Tov-21-G) -5.17% [at 6.55 µM] | activity change, negative = cytotoxicity (Tov112D) 5.73% [at 6.55 µM]

OCC(CO[C@@H]1O[C@H](CO)[C@@H](O)[C@H](O)[C@H]1O)c1ccc2c(c1)OCO2 (stereo not given in full)
inactive: Potency (C33A) | Potency (CAOV3) | Potency (CASKI) | Potency (Es-2) | Potency (HeLa) | Potency (Hek293T) | Potency (JEG-3) | Potency (OV90) | Potency (PA-1) | Potency (Tov-21-G) | Potency (Tov112D)

CC1COC2(OC3CC4C5CC(O[C@@H]6O[C@H](C)[C@@H](O[C@@H]7O[C@@H](C)[C@H](O)[C@@H](O)[C@H]7O)[C@H](O)[C@H]6O)C6CC(O)CCC6(C)C5CCC4(C)C3C2C)C(O)C1 (stereo not given in full)
inactive: Potency (C33A) | Potency (CAOV3) | Potency (CASKI) | Potency (Es-2) | Potency (HeLa) | Potency (Hek293T) | Potency (JEG-3) | Potency (OV90) | Potency (PA-1) | Potency (SKOV3) | Potency (Tov-21-G) | Potency (Tov112D)

CC1(C)C=CN2C(=O)C3=CCCN3C(=O)[C@@H]2C[C@@]12Nc1ccccc1C2=O
inactive: Potency (C33A) | Potency (CAOV3) | Potency (CASKI) | Potency (Es-2) | Potency (HeLa) | Potency (Hek293T) | Potency (JEG-3) | Potency (OV90) | Potency (PA-1) | Potency (Tov-21-G) | Potency (Tov112D)

O=C(O[C@H]1[C@@H]2C[C@@H]3OC[C@](O)([C@@H]1Cl)[C@H]2C(O[C@@H]1O[C@H](CO)[C@@H](O)[C@H](O)[C@H]1O)O3)c1ccc(O)c(O)c1 (stereo not given in full)
inactive: Potency (C33A) | Potency (CAOV3) | Potency (CASKI) | Potency (Es-2) | Potency (HeLa) | Potency (Hek293T) | Potency (JEG-3) | Potency (OV90) | Potency (PA-1) | Potency (SKOV3) | Potency (Tov-21-G) | Potency (Tov112D)

O=C1OCC(c2ccccc2)=C1Cc1ccccc1
inactive: Potency (C33A) | Potency (CAOV3) | Potency (CASKI) | Potency (Es-2) | Potency (HeLa) | Potency (Hek293T) | Potency (JEG-3) | Potency (OV90) | Potency (PA-1) | Potency (Tov-21-G) | Potency (Tov112D)
